In the library only some 11% were active in any assay of this set; here they are far more common.
VP16 counter – VP16 counterscreen qHTS for inhibitors of ROR gamma transcriptional activity; 310,000 tested, 3.5% active; Drosophila S2 Gal4-VP16 UAS-luciferase, luminescence, 20 h; AID 2546, 2010; Potency, µM (top dose mostly 53.6 µM), for the others: at the highest dose activity, negative = inhibition, hits mostly inhibitors;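 note: Gal4-VP16 expression switched on by copper sulfate through the metallothionein promoter; potency is the fitted concentration of half-maximal effect; % is set by controls: 0 for no effect and ±100 for the full control effect; nearly all actives have a fitted effect of over 50% in size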
MCF10A rerep – A quantitative high throughput screen for small molecules that induce DNA re-replication in MCF 10a normal breast cells; 350,000 tested, 2.9% active; MCF 10A DNA re-replication, Hoechst nuclear intensity, 48 h; Potency, µM (highest dose often 46.1 µM), without a hit: at the top dose activity, positive = re-replication, hits mostly activators; note: potency is the fitted concentration of half-maximal effect; % of control where 0% means no effect; nearly all actives have a fitted effect of over 50% in size
IL1B secr inh – qHTS for Inhibitors of Inflammasome Signaling: IL-1-beta AlphaLISA Primary Screen | 360,000 tested, 4.7% active | THP-1 LPS/ATP IL-1B secretion, AlphaLISA, 16 h; hits give low values | activity change, % at 57.5 µM; in the data active = activity change below about -50%; inconclusive = mostly about -30% to -49%; note: % is set by controls: 0 for no effect and ±100 for the full control effect
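THP-1 cells pretreated 1 hr with compounds (up to 57.5 uM final), then stimulated with LPS (250 ng/mL final) plus ATP (1.25 mM final); secreted IL-1B measured by AlphaLISA after 16 hr, decreased signal indicating inhibition.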
SW480 rereplic – A quantitative high throughput screen for small molecules that induce DNA re-replication in SW480 colon adenocarcinoma cells | AID 624297, 2012 | 340,000 tested, 1.8% active | Potency, µM (doses to about 46.1 µM), for the others: top-dose re-replication activation, hits mostly activators | SW480 DNA re-replication, Hoechst DNA content imaging, 48 h; note: potency is the fitted concentration of half-maximal effect; % of control where 0% means no effect; nearly all actives have a fitted effect of over 55% in size
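DNA re-replication was detected as more nuclei of elevated Hoechst intensity after 48 hr exposure to compound (23 nL pinned per well of 250 cells).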
RORg inh – qHTS for inhibitors of ROR gamma transcriptional activity. Nuclear receptor ROR-gamma (Mus musculus), P51450. Drosophila S2 Gal4-RORgamma UAS-luciferase reporter, 20 h. Potency, µM (series often up to 53.6 µM), without a hit: at the highest dose activity change, negative = inhibition, actives largely listed as inhibitors. 310,000 tested, 5.4% active; note: potency is the fitted concentration of half-maximal effect; % is set by controls: 0 for no effect and ±100 for the full control effect; nearly all actives have a fitted effect of over 60% in size
Target sequence (P51450 whole entry, looked up, the tested form may be a part): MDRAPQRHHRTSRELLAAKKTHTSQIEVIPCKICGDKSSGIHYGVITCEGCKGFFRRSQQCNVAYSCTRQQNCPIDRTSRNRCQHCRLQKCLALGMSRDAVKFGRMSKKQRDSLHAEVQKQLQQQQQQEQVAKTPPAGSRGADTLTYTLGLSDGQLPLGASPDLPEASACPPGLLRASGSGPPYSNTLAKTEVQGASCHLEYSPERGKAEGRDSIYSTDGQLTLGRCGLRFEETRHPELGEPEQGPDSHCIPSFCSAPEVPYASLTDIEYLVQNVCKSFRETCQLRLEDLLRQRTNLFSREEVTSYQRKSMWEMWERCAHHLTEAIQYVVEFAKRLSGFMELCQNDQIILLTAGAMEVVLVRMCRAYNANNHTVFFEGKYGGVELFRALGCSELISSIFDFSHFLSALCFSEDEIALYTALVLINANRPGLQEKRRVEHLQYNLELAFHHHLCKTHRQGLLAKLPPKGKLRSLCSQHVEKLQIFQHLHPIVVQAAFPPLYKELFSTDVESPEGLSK
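Luciferase reporter read in Schneider cells carrying Gal4-RORγ (mouse) and UAS-Photinus luciferase; cells given compound 1 h before 700 uM copper sulfate induction, then incubated 20 h at ambient temperature.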
Active calls of the source: *; ? = inconclusive; nt = no result shown; [ ] = another dose, or the depositor's remark. Unless noted, calls come from the whole dose curve; as a rule, active = well fitted curve in the direction sought with a large enough effect; inconclusive = small, poorly fitted or top-dose-only effect, or another doubt; inactive = no such curve, though single readings can be large; an effect the other way counts as inactive or inconclusive.

SMILES	VP16 counter	MCF10A rerep	IL1B secr inh	SW480 rereplic	RORg inh
O=C(O)Cn1c(CCS(=O)(=O)c2ccc(Br)cc2)nc2ccccc21	4%	-12%	-12	-3%	7%
Cc1ccc(C)c(NNC(=O)C(=O)NNc2cc(C)ccc2C)c1	-1%	6%	9	-1%	-4%
Oc1ccc(N=Nc2nc(-c3ccccc3)c(-c3ccccc3)[nH]2)cc1	?	1%	0	2%	13µM*
Cc1cc(NC(=O)c2ccc3c(c2)OCCO3)no1	7.1µM*	?	-8	?	10µM*
CCc1c(C)sc(NC(=O)/C=C/C(=O)O)c1C(N)=O	-4%	-1%	31	-4%	-92%
CC(Oc1ccc(Cl)cc1Cl)c1ccnc2nc(N3CCOCC3)nn12 (centres undefined)	-8%	?	-52*	-4%	?
COc1ccc(/C=N/NC(=O)c2cc(-c3ccccc3)nc3ccccc23)cc1O	18%	28%	40	-6%	-5%
CN=C1S/C(=C\c2ccc(Cl)cc2)C(=O)N1C	-9%	?	-17	23µM*	27%
C=CCn1c(=S)[nH]c2nc3c(cc2c1=O)CCCC3	7.1µM*	?	12	1%	7.1µM*
Cc1ccc(S(=O)(=O)CCc2nc3ccccc3n2CCC#N)cc1	-7%	18µM*	-18	?	-14%
O=C(c1cccc(F)c1)N1CCN(C(=O)C(c2ccccc2)c2ccccc2)CC1	-1%	-3%	12	6%	-5%
COc1ccc2nc(NC(=O)c3ccco3)sc2c1	10µM*	-2%	-7	4%	10µM*
O=Cc1cc(-c2ccccc2)[nH]c1-c1ccccc1	-18%	6.5µM*	-18	-5%	2%[1.91 µM]
O=C(CSc1nc(Cc2ccccc2)nc2ccccc12)Nc1ccc2c(c1)OCCO2	2%	-2%	-1	7%	26%
CCN(C)C1CN(Cc2cn(Cc3ccc(F)cc3)nn2)S(=O)(=O)C1 (centres undefined)	nt	nt	21	nt	nt
COc1ccc(C2C(C#N)=C(SCC(=O)Nc3ccc(C)cc3)NC3=C2C(=O)CC(C)(C)C3)cc1 (centres undefined)	4%	?	-57*	?	10%
COc1ccc2c(C)nc(N/C(N)=N/S(=O)(=O)c3ccc(C)cc3)nc2c1	-2%	-6%	?	2%	-3%
O=C(Nc1ccccn1)C1CCCN(c2ncnc3c2nc2n3CCCCC2)C1 (centres undefined)	7%	23µM*	66	-3%	-4%
COc1ccc(C(=O)NCCC2=CCCCC2)cc1	?	2%	0	-1%	13µM*
CC(C)(C)C(=O)NC(=S)Nc1ccc(C(F)(F)F)cc1	?	3%	18	-6%	4.5µM*
CN(CC(=O)Nc1c(Cl)cccc1Cl)C(=O)CCC(=O)c1ccccc1	nt	1%	-2	-5%	nt
Cc1cccc(C(=O)NC2=NCCS2)c1	-29%	?	-13	6.5µM*	11µM*
CCOC(=O)c1c(N)sc2c1CCN(Cc1ccccc1)C2	10%	?	nt	-2%	-24%
O=[N+]([O-])c1cc(C(F)(F)F)cc([N+](=O)[O-])c1Sc1n[nH]c(C(F)(F)F)n1	?	?	-94*	?	?
CCOC(=O)N1CCN(c2nc(-c3ccccc3)c3cc(C)ccc3n2)CC1	1%	4.1µM*	21	?	0%
SMILES	VP16 counter	MCF10A rerep	IL1B secr inh	SW480 rereplic	RORg inh
CCN(CC)c1ccc(NC(=O)CN2CCN(CC(=O)Nc3ccc(F)cc3)CC2)cc1	1%	4%	-4	-1%	5%
CCc1nnc(NC(=O)c2ccc(COc3cccc(C)c3)o2)s1	4%	1%	-6	?	-14%
CC(C)(C)OC(=O)C(Cl)(C(=O)OC(C)(C)C)c1ccc2nnnn2n1	?	?	-79*	?	13µM*
COc1ccc(N2CCN(Cc3cc4c(cc3Br)OCCO4)CC2)cc1	4%	13%	-68*	2%	1%
Cn1c(=O)c2c(nc(NCc3ccccc3)n2Cc2ccc(F)cc2)n(C)c1=O	14µM*	nt	nt	nt	?
COc1ccccc1CNc1nc(-c2ccccc2CN(C)C)nc2ccccc12	-11%	nt	nt	nt	?
O=C(CCc1ccccc1)NC(NC(=S)Nc1ccc(Br)cc1)C(Cl)(Cl)Cl (centres undefined)	4.5µM*	-4%	-2	-2%	?
CCOC(=O)CSc1nc(C(C)C)nc2sc(C)c(C)c12	-9%	9%	0	-13%	-3%
CC1CCN(S(=O)(=O)c2ccc(NC(=O)CN3CCCC3)cc2)CC1	0%	9.2µM*	-15	-4%	-1%
COc1cc(-c2nnc(NC(=O)CCS(=O)(=O)c3ccccc3)o2)cc(OC)c1OC	nt	18µM*	-55*	?	nt
COc1ccc(O)c(CN2CCN(CCCc3ccccc3)C(CCO)C2)c1 (centres undefined)	12%	0.23µM*	25	-6%	15%
CN(C)c1nc(SCc2ccccc2Cl)nc2c1CCCC2	7%[0.365 µM]	?	44	2%	7.9µM*
CCCCn1c(CCC)nc([N+](=O)[O-])c1Sc1ccc(Cl)cn1	10µM*	?	?	17%	?
COc1cc(-n2c(-c3ccccc3)n[nH]c2=S)c(OC)cc1Cl	-8%	-7%	30	-8%	5µM*
CCOc1cc(/C=N/Nc2nc(-c3cccc(S(=O)(=O)N4CCCC4)c3)cs2)ccc1O	10%	?	-83*	3%	?
Cc1nnc(C)c2c(C)n(-c3ccccc3)c(C)c12	1%	2%	21	0%	15%
C[C@H](CO)N1C[C@H](C)[C@@H](CN(C)CC2CCOCC2)Oc2cc(C#Cc3ccccc3F)ccc2S1(=O)=O	nt	nt	-19	nt	nt
CC(=O)Nc1nn(CC(C)C)c2nc3ccc(C)cc3cc12	nt	nt	-12	nt	nt
O=C(O)c1cccc(Sc2cc(Cl)ccc2C(=O)O)c1	nt	9%	16	-17%	nt
C=CCC1(O)C(=O)N2C(=C1C(=O)OCC)c1ccc3ccccc3c1CC2(C)C (centres undefined)	-12%	5%	?	-20%	-19%
O=C(COC(=O)c1cc(S(=O)(=O)N2CCCCC2)ccc1N1CCOCC1)c1ccccc1Cl	nt	nt	-1	nt	nt
O=C(NCC(c1ccco1)N1CCc2ccccc21)c1cccc([N+](=O)[O-])c1 (centres undefined)	nt	?	-4	-1%	nt
O=C(CCCN1CCC(O)(c2cccc(C(F)(F)F)c2)CC1)c1ccc(F)cc1	8%	11%	-54*	-23%	-1%
CCOC(=O)C1=CN(Cc2cccc(-c3ccc(Cl)nc3)c2)S(=O)(=O)N(C)C1C (centres undefined)	nt	68%	?	-4%	nt
Cc1ccccc1OCCCSc1nc2ccccc2[nH]1	?	?	-81*	4%	?
